Compound activity: PubChem BioAssay, National Center for Advancing Translational Sciences (NCATS)
KDM4E inh: JMJD2E (human) inhibition | B2RXH2 | JMJD2E catalytic domain, FDH-coupled NADH fluorescence (FDH is formaldehyde dehydrogenase) | Potency, µM (titrated, usually from 57.1 µM), for inactives: at the highest dose activity change, negative = inhibition, usual class: inhibitors | actives 1.6% (n = 230,000) | AID 2147; active means well fitted inhibition curve with a large enough effect, not every such curve was filed as active; inconclusive means small, poorly fitted or top-dose-only effect, or another doubt; inactive means no such curve, though single readings can be large or run the other way;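 further: potency means the concentration at half of the fitted maximal effect; 0% = wells with enzyme and -100% = buffer wells without enzyme; nearly all actives have a fitted effect of over 50% in size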
Target sequence (B2RXH2 1-337 limits assumed): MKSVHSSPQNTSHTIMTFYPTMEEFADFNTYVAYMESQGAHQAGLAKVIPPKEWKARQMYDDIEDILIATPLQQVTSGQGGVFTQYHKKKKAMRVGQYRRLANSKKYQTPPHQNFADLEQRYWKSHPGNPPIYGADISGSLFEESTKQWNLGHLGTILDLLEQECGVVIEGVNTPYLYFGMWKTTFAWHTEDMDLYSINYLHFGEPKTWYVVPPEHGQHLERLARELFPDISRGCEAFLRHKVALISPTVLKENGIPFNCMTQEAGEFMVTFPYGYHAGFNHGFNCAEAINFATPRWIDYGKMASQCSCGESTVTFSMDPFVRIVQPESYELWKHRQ
JMJD2A Tudor: blocks the human JMJD2A Tudor domain | O75164 | AlphaScreen JMJD2A-Tudor / H3K4me3 peptide binding | Potency, µM (doses to about 114 µM), without a hit: at the highest dose activity change, negative = inhibition, hits mostly inhibitors | actives 4.4% (n = 390,000); further: potency means the concentration at half of the fitted maximal effect; on the % scale 0 is the no-effect control and ±100 the full control effect; nearly all actives have a fitted effect of over 50% in size
HP1b chromo inh: inhibitors of HP1-beta chromodomain binding to methylated histone tails. P83916. AlphaScreen HP1-beta / biotin-H3K9me3 peptide binding. Potency, µM (doses to about 114 µM), for the others: at the top dose activity change, negative = inhibition, usual class: inhibitors. actives 0.56% (n = 390,000); further: potency means the concentration at half of the fitted maximal effect; nearly all actives have a fitted effect of over 70% in size
Target sequence (P83916 whole entry, looked up): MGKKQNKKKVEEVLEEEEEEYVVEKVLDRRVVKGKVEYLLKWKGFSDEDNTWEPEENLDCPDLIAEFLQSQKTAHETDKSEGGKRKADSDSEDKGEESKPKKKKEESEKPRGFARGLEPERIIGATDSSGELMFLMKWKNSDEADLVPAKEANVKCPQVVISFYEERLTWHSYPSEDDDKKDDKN
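HP1-beta protein (50 nM final) preincubated 30 min at room temperature with biotinylated H3(1-18)K9me3 peptide (50 nM) in PBS pH 7.4, 0.01% Tween-20, then compound added for 30 min. AlphaScreen streptavidin donor/nickel chelate acceptor beads (10 ug/mL final), 30 min dark, luminescence read.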
L3MBTL1 block: blocks human L3MBTL1. AlphaScreen L3MBTL1–H3K9me1 peptide binding. Potency, µM (titrated, usually from 57.1 µM), without a hit: at the highest dose activity, negative = inhibition, actives largely listed as inhibitors. actives 0.66% (n = 230,000); further: potency means the concentration at half of the fitted maximal effect; on the % scale 0 is the no-effect control and ±100 the full control effect; nearly all actives have a fitted effect of over 60% in size
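AlphaScreen assay: L3MBTL1 (50 nM final) was preincubated 30 min at room temperature with biotinylated H3(1-15)K9me1 peptide (75 nM final), then 30 min with library compounds; streptavidin donor and nickel chelate acceptor beads (10 ug/mL final) added, 30 min dark.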
BAZ2B inh: BAZ2B (human) inhibition | Potency, µM (titrated, usually from 114 µM), without a hit: at the top dose activity change, negative = inhibition, most hits filed as inhibitors | actives 4.4% (n = 360,000) | AID 504333 | Q9UIF8 | AlphaScreen BAZ2B-H3K14Ac peptide displacement; further: potency means the concentration at half of the fitted maximal effect; on the % scale 0 is the no-effect control and ±100 the full control effect; nearly all actives have a fitted effect of over 60% in size
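BAZ2B 50 nM plus b-H3(5-23)K14Ac 50 nM, PBS pH 7.4/0.01% Tween-20, 30 min RT; compound added (max 110 uM), 30 min RT; streptavidin donor/Ni-chelate acceptor beads 10 ug/mL final, 20 min dark; AlphaScreen read.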
PI5P4Ka inh: PI5P4K alpha (human) kinase inhibition. max response, %. actives 1.2% (n = 330,000). P48426. AID 652105. PI5P4Kalpha enzyme, ADP-Glo luminescence, 60 min; active compounds read low; active means max response of -50% or lower; inconclusive means between -30% and -50%; inactive means -30% or higher; further: value at the top dose of about 77 µM; on the % scale 0 is the no-effect control and ±100 the full control effect
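Human PI5P4Kalpha with substrate in 0.038 M HEPES pH 7.4, 0.28 mM EGTA, 0.1% CHAPS, 5% DMSO; reaction started with 5 microM ATP (final), 60 min at room temperature. ADP formed read by ADP-Glo luminescence.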
Numbers without * were called inactive; ? = inconclusive; nt = not tested or not shown; ! = not confirmed by another sample; [ ] = remark or other dose. In the library only some 5.7% were active in any assay of this set; here they are far more common. Unless noted, the call rests on the fitted dose curve; in most records, active means well fitted inhibition curve with a large enough effect; inconclusive means small, poorly fitted or top-dose-only effect; inactive means no such curve, though single readings can be large or run the other way.

SMILES	KDM4E inh	JMJD2A Tudor	HP1b chromo inh	L3MBTL1 block	BAZ2B inh	PI5P4Ka inh
CCc1cc(-c2[nH]ncc2-c2ccc([N+](=O)[O-])cc2)c(O)cc1OC	nt	50µM*	?	nt	40µM*	0
S=c1[nH]nc(Cc2ccccc2)n1-c1ccc(Cl)cc1	-10%	79µM*	1%	-6%	-25%	-7
COc1ccc2nc(N3C(=O)C(O)=C(C(=O)c4ccco4)C3c3ccc(C)o3)sc2c1 (configuration not stated)	nt	?	-23%	-13%	45µM*	-50*
Cc1cccc(OCC(=O)Nc2ccc(S(=O)(=O)N(Cc3ccccc3)c3ccccc3)cc2)c1	nt	-9%	44%	nt	-13%	nt
CCOc1ccccc1C=C1SC(=S)NC1=O	nt	?	?	nt	nt	-66*
S=c1[nH]nc(-c2cc(-c3ccccc3)n[nH]2)n1/N=C/c1c(Cl)cccc1Cl	-21%	45µM*	6%	-12%	79µM*	?
Cc1[nH]c2ccccc2c1C(=O)CN1C(=O)NC2(CC(C)CC(C)(C)C2)C1=O (configuration not stated)	2%	-33%	17%	-8%	-21%	0
Cc1ccc(Cn2c(CN3CCC(C(=O)NCCc4ccccc4)CC3)cc3ccccc32)cc1	nt	40µM*	?	nt	18µM*	nt
CCC(C)NC(=O)c1cn(CC)c2ccc(S(=O)(=O)N(C)C)cc2c1=O (configuration not stated)	3%	-12%	66%	-12%	-3%	2
Cc1ccc(C)c(N2CCN(C(=O)c3cnn(C(C)(C)C)c3C3CCN(C(=O)OC(C)(C)C)CC3)CC2)c1	nt	-35%	-3%	nt	-10%[57.1 µM]	nt
Cc1ccc(N=Nc2c(=O)[nH]n3c(=O)cc(C)[nH]c23)cc1	4%	?	-17%	nt	50µM*	?
COc1ccc(Cl)cc1NC(=S)Nc1ccccc1C	-10%	14µM*	-2%	1%	-3%	1
N#Cc1nc(Nc2cccc3ccccc23)nc(NC2CCCC2)n1	nt	-27%	nt	nt	nt	nt
CCOC(=O)C1(C)C=C(Nc2ccc(C(N)=O)cc2)C(=O)N1c1ccccc1 (configuration not stated)	nt	-3%	29%	nt	2%	nt
O=C(CSc1nc(=O)[nH]c2c1CCCC2)NCc1ccc(F)cc1	nt	-3%	28%	nt	0%	nt
C=CCn1c(-c2csc(-c3ccc(OC)c(OC)c3)n2)n[nH]c1=S	-26%	7.9µM*	24%	10%	-8%	1
CCOc1ccccc1N1CCN(S(=O)(=O)c2ccc3c4c(cccc24)C(=O)N3)CC1	-12%	56µM*	-16%	nt	50µM*	?
CCCCCC[C@@H]([C@@H](C)O)n1cnc2c(N)ncnc21	13µM*!	-25%	37%	nt	nt	3
COc1ccc(NS(=O)(=O)c2cc(C(=O)N3CCN(C/C=C/c4ccccc4)CC3)ccc2C)cc1	nt	?	-10%	-12%	50µM*	4
CCOC(=O)CCNCc1ccc(OC)c(OC)c1	1%	-15%[11.4 µM]	14%	3%	3%	-30
O=C(O)c1ccc(-n2c(-c3cc(-c4ccco4)[nH]n3)n[nH]c2=S)cc1	-6%	20µM*	12%	?	45µM*	?
Cc1nn(-c2ccccc2)c(Cl)c1/C=N/N1CCN(c2ccccn2)CC1	0%	2%	34%	-2%	-1%	0
Cc1ccc(Nc2nc3ccccc3o2)cc1F	-4%	11µM*	-3%	nt	16%	?
CCSc1ncc(Cl)c(C(=O)N(Cc2ccc(C(C)(C)C)cc2)C2CCS(=O)(=O)C2)n1 (configuration not stated)	nt	-25%	26%	nt	-12%	nt
Oc1ccc2ccccc2c1C=Nc1ccccc1Br	nt	?	?	-4%	?	0
SMILES	KDM4E inh	JMJD2A Tudor	HP1b chromo inh	L3MBTL1 block	BAZ2B inh	PI5P4Ka inh
CC1=NN(c2ccc(Br)cc2)C(=O)/C1=C/c1ccc(-c2ccccc2C(=O)O)o1	nt	32µM*	?	-16%	35µM*	3
O=C(Cc1ccccc1)NCc1ccc2c(c1)OCO2	2%	-19%	38%	nt	-24%	-2
CCCN(C(=O)CCc1nc(-c2ccc(OC)cc2)no1)c1ccccc1F	nt	53%	91%	nt	47%	nt
Cc1ccccc1N1CCN(Cc2ccc(Br)o2)CC1	nt	1µM*	?	10%	56µM*	-1
O=C1/C(=C/c2ccco2)SC(=S)N1CC1CCCO1 (configuration not stated)	11µM*	25µM*	35µM*	16µM*	35µM*	?
COc1ccc(CNC(=O)Cn2cnc3c(NCc4ccccc4)ncnc32)cc1	nt	-22%	4%	3%	nt	3
CC(=O)N1CCN(c2ccc(NC(=O)c3ccccc3Cl)cc2)CC1	nt	?	7%	-4%	-1%	-21
N#CC1=C(N)NC(=S)C(C(N)=O)C1c1ccc([N+](=O)[O-])cc1 (configuration not stated)	?	89µM*	7%	-5%	-34%	-56*
O=C(Nc1nnc(C2=COCCO2)o1)c1cccc(Br)c1	nt	-3%	35%	nt	71µM*	-6
Cc1ccc(-c2ccc(/C=C3/NC(=O)NC3=O)o2)cc1[N+](=O)[O-]	-2%	-32%	15%	-5%	-30%	-10
COCCN=c1scc(-c2cc(OC)c(OC)c(OC)c2)n1/N=C/c1c(C)[nH]c2ccccc12	?	20µM*	?	?	11µM*	1
Cc1ccc2c(c1)-c1cc(C)nn1C(c1cc(Br)ccc1O)N2 (configuration not stated)	nt	-11%	34%	nt	11%	nt
CN(C)/C=C/C(=O)c1ccc(-c2ccc(Cl)cc2Cl)o1	3%	-22%[57.1 µM]	-21%	-16%	?	-64*
COC(=O)c1ccc2c(=O)n(CCCN3CCCC3=O)c(=S)[nH]c2c1	-6%	?	27%	10%	71µM*	nt
O=c1c2cc(F)ccc2sn1-c1ccccc1	nt	8.9µM*	1%	-5%	10µM*	-85*
COc1ccccc1N1CCN(c2ncnc3c2cnn3C)CC1	nt	-17%	22%	nt	0%	nt
CCc1ccc(C2Sc3ccccc3NC3=C2C(=O)c2ccccc23)cc1 (configuration not stated)	nt	25µM*	?	nt	nt	nt
O=C(O)c1ccc(N=Nc2c(O)[nH]c3cc(Cl)ccc23)cc1	-1%	-23%	11%	nt	-39%	?
O=C1CCCC2=C1C(c1ccc(O)c(O)c1)Nc1ccc3ncccc3c12 (configuration not stated)	25µM*	25µM*	?	?	50µM*	?
